High-throughput results as filed in PubChem.
FBW7 activator: FBW7 E3 ligase activators, primary screen, biochemical, AlphaScreen, human; F-box/WD repeat-containing protein 7 (Homo sapiens), Q969H0; AlphaScreen FBW7–phospho-cyclin E peptide binding, activator screen; normalized activity (activation), % at 26.1 µM; 650,000 compounds, 0.13% hits; in the data active = normalized activity above about 1.9%;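 also: purified mutant Fbw7 with reduced substrate affinity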
TEAD-YAP inh: TEAD-YAP interaction inhibition, primary screen, TEAD-YAP interaction inhibitor project, luminescence, HEK-TIYL cells | TEAD-Gal4/YAP UAS-luciferase luminescence | inhibition, % at 9.12 µM | 640,000 compounds, 1.4% hits | AID 1259422, 2018; in the data active = inhibition above about 32%;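 also: 0% = median of test compound wells and 100% = reference inhibitor wells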
GPR151 ag: activators of human GPR151, primary screen, cell-based, PathHunter beta-arrestin, luminescence. PathHunter beta-arrestin GPR151 cells. AID 1508602, 2020. activation, % at 11.2 µM. 650,000 compounds, 1% hits. G-protein coupled receptor 151 (Homo sapiens), Q8TDV0; in the data active = activation above about 4.9%;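 also: 0% = median of compound wells and 100% = cells with positive control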
Target sequence (Q8TDV0 whole entry, looked up): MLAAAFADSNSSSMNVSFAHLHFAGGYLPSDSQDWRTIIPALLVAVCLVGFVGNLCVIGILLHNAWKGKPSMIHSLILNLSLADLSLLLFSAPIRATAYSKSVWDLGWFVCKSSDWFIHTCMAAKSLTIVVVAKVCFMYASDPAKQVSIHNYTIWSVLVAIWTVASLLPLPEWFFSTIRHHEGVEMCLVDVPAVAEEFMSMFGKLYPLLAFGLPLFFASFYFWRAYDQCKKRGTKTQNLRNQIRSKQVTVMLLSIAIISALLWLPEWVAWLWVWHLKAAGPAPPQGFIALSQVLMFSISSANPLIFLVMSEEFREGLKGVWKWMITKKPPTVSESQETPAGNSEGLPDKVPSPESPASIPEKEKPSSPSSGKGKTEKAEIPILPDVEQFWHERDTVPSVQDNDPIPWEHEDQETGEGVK
MITF inh: MITF inhibitors, primary screen, biochemical, AlphaScreen, human | 650,000 compounds, 0.91% hits | AID 1259374, 2018 | AlphaScreen MITF homodimerization, bead proximity signal | inhibition, % at 2.6 µM | Microphthalmia-associated transcription factor (Homo sapiens), O75030; in the data active = inhibition above about 50%;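 also: 0% = vehicle wells with protein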
An asterisk follows results filed as active; x = no result given. A selection: hits, their analogues and other compounds. The true share with any hit is near 3.4%.

SMILES	FBW7 activator	TEAD-YAP inh	GPR151 ag	MITF inh
Cc1cccc(CNC(=O)CC2C(=O)NCCN2C)c1 (configuration not stated)	-0.1	3.2	1.0	-6.7
Cc1ccc(NC(=O)COC(=O)CC2Oc3ccccc3NC2=O)cc1 (configuration not stated)	0.0	-5.1	-1.5	34.6
COc1cc(OC)c([N+](=O)[O-])cc1/C=N/NC(=O)COc1ccccc1[N+](=O)[O-]	0.0	0.3	0.2	-1.0
O=C(CC(=O)c1c[nH]c2ccccc12)c1ccccc1	0.2	-10.1	1.7	15.6
NC(=O)C1CCN(C(=O)c2ccc3c(=O)n(C4CCCCC4)c(SCc4ccccc4F)nc3c2)CC1	0.0	4.8	0.3	-14.2
CCCC(CCn1c(C)[n+](CC)c2ccc(C#N)cc21)S(=O)(=O)O (configuration not stated)	1.9*	14.5	-0.6	9.3
CCN1C(=O)/C(=C\c2cc(C)n(-c3ccc(Cl)cc3)c2C)C(C(=O)OC)=C1C	7.3*	-4.9	1.1	22.9
COc1cc2c(cc1OC)C(C(=O)N1CCCCC1)C1c3ccccc3CCN1C2=O (configuration not stated)	1.9*	-6.1	-0.8	23.6
CCOC(=O)c1c(N2C(=O)CCC2=O)sc2c1CCC(C)C2 (configuration not stated)	-0.1	4.2	1.2	9.5
CC(NC(=O)c1cc(COc2ccc3ncccc3c2)on1)c1ccc(F)cc1 (configuration not stated)	0.0	38.1*	2.5	10.5
Cc1ccc(OCC(=O)NNC(=O)COc2ccccc2C)cc1	-0.1	7.6	2.0	0.4
Cc1cncc2cccc(NC3CCCN(C(=O)C(O)c4ccc(Br)cc4)C3)c12 (configuration not stated)	-0.3	47.5*	2.5	1.7
CCc1ccccc1NC(=O)c1ccc(SCc2ccc(OC)cc2)c([N+](=O)[O-])c1	-0.1	1.1	-0.8	-4.8
COc1ccc(C2CC(=O)C3=C(C2)NC(C)=C(C(=O)OC2CCCC2)C3c2ccc(F)cc2)cc1OC (configuration not stated)	0.4	37.3*	-0.3	0.9
COc1ccccc1-c1cc(C(=O)Nc2cc(C)nn2-c2ccccc2)no1	-0.1	33.7*	-1.0	3.8
O=C1NC(=Nc2ccc(O)cc2)S/C1=C/C=C/c1ccco1	-0.1	37.9*	1.1	37.9
CCOc1ccc(C(Nc2ccccn2)c2ccc3cccnc3c2O)cc1 (configuration not stated)	-1.0	85.9*	1.1	27.0
COc1cc([N+](=O)[O-])cc(/C=N/NC(=O)C2COc3ccccc3O2)c1O (configuration not stated)	0.6	2.5	-1.4	10.7
CN1C(=O)C2(c3ccccc31)C(C(=O)Nc1ccccc1F)CC1CCCN12 (configuration not stated)	0.1	2.8	2.6	1.4
C=CCn1c(SCc2ccccc2Cl)nc2c1c(=O)[nH]c(=O)n2C	0.2	53.3*	-0.3	8.7
COc1cc2c(cc1OC)C(C(=O)N1CCCC(C)C1)C1c3ccccc3CCN1C2=O (configuration not stated)	1.3	-2.4	-1.3	23.1
O=C(Nc1nnc(C23CC4CC(CC(C4)C2)C3)s1)c1cccs1	0.0	32.7*	0.4	6.3
CC1CCN(c2nc3ncccc3nc2-c2ccccc2)CC1	2.1*	-1.5	-0.3	11.1
Cc1ccsc1-c1nnc(NC(=O)c2cccs2)s1	0.2	-4.6	-0.9	12.5
CCC(C(=O)NCCc1cn2ccc(C)cc2n1)c1ccccc1 (configuration not stated)	0.0	11.7	2.3	-3.9
SMILES	FBW7 activator	TEAD-YAP inh	GPR151 ag	MITF inh
O=C(CS(=O)CC(=O)Nc1ccc2c(c1)OCO2)Nc1ccc(Cl)cc1 (configuration not stated)	0.0	-2.9	0.7	10.3
COc1cc(/C=C2/N=C(c3ccc(Cl)cc3)OC2=O)cc(Br)c1OC(C)=O	0.0	1.6	-0.5	8.5
O=C1c2ccccc2C(=O)c2c1nc1ccccn21	-0.2	3.3	-1.8	-11.2
O=C(CNc1ccncc1)c1c[nH]c2ccccc12	-0.2	82.9*	1.5	-12.4
O=C(CCc1ccccc1)Nc1ccc(S(=O)(=O)N2CCC(c3nc4ccccc4[nH]3)CC2)cc1	0.0	32.0*	-0.2	13.7
COc1ccc(C(NC(C)=O)c2c(O)ccc3ccccc23)cc1 (configuration not stated)	-0.2	62.2*	0.9	-1.0
